Assay outcomes deposited in PubChem by National Center for Advancing Translational Sciences (NCATS).
ALDH1A1 block: qHTS Assay for Inhibitors of Aldehyde Dehydrogenase 1 (ALDH1A1) | Aldehyde dehydrogenase 1A1 (Homo sapiens), P00352 | Purified ALDH1A1, NADH fluorescence, propionaldehyde substrate | Potency, µM (doses to about 75.3 µM), inactives show at the highest dose activity, negative = inhibition, hits mostly inhibitors | actives 7.3% (n = 220,000); active = well fitted inhibition curve with a large enough effect, not every such curve was filed as active; inconclusive = small, poorly fitted or top-dose-only effect, or another doubt; inactive = no such curve, though single readings can be large or run the other way;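 also: plate controls were no enzyme wells and a reference inhibitor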
Sfp PPTase inh: qHTS Assay for Inhibitors of Bacillus subtilis Sfp phosphopantetheinyl transferase (PPTase); actives 3.5% (n = 310,000); Biochemical Sfp PPTase activity, qHTS; Potency, µM, inactives show largest response in the series, negative = inhibition, usual class: inhibitors;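 also: the enzyme is Sfp with the accession as filed and its product quenches rhodamine fluorescence; 0% = enzyme reaction without inhibitor and -100% = no enzyme wells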
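Fluorescence-quenching assay with 15 nM Sfp, 5 uM rhodamine-CoA and 12.5 uM BHQ-2-labelled ybbR peptide in pH 7.6 Hepes/MgCl2 buffer. Enzyme was pre-incubated with compound for 15 min at room temperature. Rate was taken from the 30-min fluorescence change (525/598 nm).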
Gal4-VP16 FLuc: VP16 counterscreen qHTS for inhibitors of ROR gamma transcriptional activity | Drosophila S2 Gal4-VP16 UAS-luciferase, luminescence, 20 h | Potency, µM (titrated, usually from 53.6 µM), without a hit: top-dose activity, negative = inhibition, hits mostly inhibitors | actives 3.5% (n = 310,000) | AID 2546, 2010;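 also: Gal4-VP16 expression switched on by copper sulfate through the metallothionein promoter; nearly all actives have a fitted effect of over 50% in size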
PLK1 PBD block: qHTS for Inhibitors of PLK1-PDB (polo-like kinase 1 - polo-box domain): Primary Screen | Serine/threonine-protein kinase PLK1 (Homo sapiens), P53350 | Plk1 PBD binding of FITC phosphopeptide, fluorescence polarization | Potency, µM, inactives show max response, negative = inhibition, usual class: inhibitors | actives 2.8% (n = 360,000) | AID 720504, 2013; also: series mostly up to about 57 µM; nearly all actives have a fitted effect of over 65% in size
Target sequence (P53350 whole entry, looked up, the tested form may be a part): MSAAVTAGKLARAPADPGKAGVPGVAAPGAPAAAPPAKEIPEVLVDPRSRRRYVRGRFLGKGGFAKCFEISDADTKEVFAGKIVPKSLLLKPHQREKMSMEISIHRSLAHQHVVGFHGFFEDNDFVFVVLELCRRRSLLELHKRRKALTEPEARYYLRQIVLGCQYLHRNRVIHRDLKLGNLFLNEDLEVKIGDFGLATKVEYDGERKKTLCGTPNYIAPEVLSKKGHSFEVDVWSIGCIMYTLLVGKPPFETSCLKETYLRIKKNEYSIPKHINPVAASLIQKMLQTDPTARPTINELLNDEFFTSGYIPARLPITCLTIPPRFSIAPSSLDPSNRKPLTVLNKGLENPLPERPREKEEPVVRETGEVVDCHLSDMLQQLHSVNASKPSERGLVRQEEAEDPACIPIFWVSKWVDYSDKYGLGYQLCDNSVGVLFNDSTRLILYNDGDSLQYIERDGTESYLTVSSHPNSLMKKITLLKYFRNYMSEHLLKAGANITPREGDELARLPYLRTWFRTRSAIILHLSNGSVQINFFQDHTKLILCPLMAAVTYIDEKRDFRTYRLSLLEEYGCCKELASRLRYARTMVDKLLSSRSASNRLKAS
RORgamma inh: qHTS for inhibitors of ROR gamma transcriptional activity; Drosophila S2 Gal4-RORgamma UAS-luciferase reporter, 20 h; Potency, µM (highest dose often 53.6 µM), for the others: at the top dose activity change, negative = inhibition, actives largely listed as inhibitors; actives 5.4% (n = 310,000); AID 2551, 2010; also: nearly all actives have a fitted effect of over 60% in size
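Schneider cells (Drosophila), stable Gal4 DBD–ROR gamma + UAS-luc; 1 hr cmpd preincubation; Cu2+ induction 700 uM final; 20 hr ambient; luminescence.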
Active calls of the source: *; u = inconclusive; x = no result given; [ ] = another dose, or the depositor's remark. This is a sample that favours compounds with a hit; in the whole collection about 12% have one here. Unless noted, calls follow the shape of the dose curve; as a rule, active = well fitted curve in the direction sought with a large enough effect; inconclusive = small, poorly fitted or top-dose-only effect, or another doubt; inactive = no such curve, though single readings can be large; an effect the other way counts as inactive or inconclusive. Unless noted, % is scaled to controls: 0 for no effect and ±100 for the full control effect; potency is read from the fitted curve at half-maximal effect.

SMILES	ALDH1A1 block	Sfp PPTase inh	Gal4-VP16 FLuc	PLK1 PBD block	RORgamma inh
CC(=O)C1=C(O)C(=O)N(C2CCCCC2)C1c1ccccc1 (stereo not drawn)	22.4µM*	-0.4%	22.4%	-13.6%	-30.0%
COc1cc(/C=C/C(=O)OCC(=O)Nc2ccc(C)c(S(=O)(=O)N3CCCCC3)c2)ccc1O	u	13.4%	-19.4%	7.52µM*	u
COc1ccc(CNC(=S)NC(C)CCc2ccccc2)cc1 (stereo not drawn)	6.31µM*	3.5%	14.1µM*	-14.5%	3.16µM*
COc1ccc(-n2nnnc2C2(C)CCC(=O)N2Cc2ccccc2)cc1 (stereo not drawn)	x	x	x	-1.0%	x
CCCC(=O)c1ccc(N2CCN(C(=O)c3ccccc3)CC2)c(F)c1	u	9.0%	u	-5.0%	-24.8%
O=c1c2cccnc2[nH]c(=S)n1CCCN1CCN(c2ccccc2F)CC1	-7.7%	5.8%	-7.8%	-6.5%	2.24µM*
O=C(Nc1cccc(S(=O)(=O)N2CCOCC2)c1)c1ccccn1	x	5.4%	-9.0%	-7.1%	3.4%
O=C1CC(c2ccc(F)cc2)Cc2nc(N3CCc4ccccc43)ncc21 (stereo not drawn)	u	0.3%	-6.7%	x	-5.2%
COc1ccc(-c2coc3c(CN4CCCCC4)c(O)c(CN4CCCCC4)c(O)c3c2=O)cc1	20.9%	15.8µM*	u	x	-117.6%
Cc1ccc(S(=O)(=O)N2C[C@H]3[C@H]4C(=O)N(C5CCCCC5)C(=O)[C@H]4CC(=O)[C@H]3[C@@H]2c2ccccc2Cl)cc1	x	x	x	5.5%	x
COc1c2c(cc3c1C(NC(N)=O)[N+](C)(C)CC3)OCO2 (stereo not drawn)	-4.8%	4.4%	-3.2%	x	-26.4%
Cc1[nH]c(C)c(C(=O)/C=C/c2ccc([N+](=O)[O-])cc2)c1C	x	1.4%	u	-4.4%	1.12µM*
Cc1cc(C)c(C)c(N=Nc2nc3ccccc3n2C)c1C	-14.4%	56.2µM*	5.62µM*	u	2.24µM*
Cc1ccc2[nH]c(C(=O)Nc3ccc(F)cc3)cc2c1	x	21.7%	15.9%	-3.8%	10µM*
CC(C)(C)c1ccc(S(=O)(=O)N2CCN(CCC#N)CC2)cc1	u	17.5%	0.6%	-2.3%	u
CN1CCN(C(=O)c2ccc3c(=O)n(Cc4ccc(Cl)cc4)c(=S)[nH]c3c2)CC1	22.4µM*	-4.7%	u	-10.2%	7.08µM*
O=S(=O)([O-])CCC[N+]1(CC#Cc2ccccc2)CCCCC1	-0.6%	29.8%	-0.3%	4.74µM*	2.2%
COc1ccc(OC)c(NC(=O)Nc2nc(C(N)CCc3ccccc3)cs2)c1 (stereo not drawn)	x	x	x	-6.9%	x
Cc1ccc(O)c(-c2cc(-c3ccccc3[N+](=O)[O-])[nH]n2)c1	11.1%	1.4%	u	2.5%	u
Cc1ccc2oc(/N=C(\N)NC(=O)C(C)(C)C)nc2c1	-0.1%	20.5%	0.447µM*	-11.0%	0.0501µM*
COc1ccc(CN(Cc2nc3ccccc3c(=O)[nH]2)C(=O)C(C)(C)C)cc1	4.8%	7.2%	-4.9%	0.2%	12.6µM*
Cc1cn([C@H]2C[C@H](O)[C@@H](/C=C/C(=O)NCc3ccc4c(c3)OCO4)O2)c(=O)[nH]c1=O	x	x	x	-0.5%	x
Cc1[nH]c(=S)[nH]c(=O)c1CCC1OCCO1	x	79.4µM*	-0.1%	-15.7%	-23.7%
CC1CCN(S(=O)(=O)c2ccc(NC(=S)NC(=O)c3ccc(Cl)cc3)cc2)CC1	3.98µM*	-18.7%	3.98µM*	u	2µM*
COc1ccc(CCCO[C@@H](Cn2ccnc2)c2ccc(OC)cc2)cc1	u	-3.6%	31.6µM*	x	8.91µM*
SMILES	ALDH1A1 block	Sfp PPTase inh	Gal4-VP16 FLuc	PLK1 PBD block	RORgamma inh
CCOC(=O)C1=C(C)Nc2ncnn2C1c1cccnc1 (stereo not drawn)	7.7%	15.8%	0.1%	-7.1%	-4.9%
CC(=O)NS(=O)(=O)c1ccc(NC(=O)c2ccc3c(c2)NC(=O)CS3)cc1	x	x	x	-17.8%	x
COc1ccc(C(=O)NCc2cccnc2)cc1OC	25.1µM*	-1.6%	-18.8%	-6.6%	18.9%
CCOc1cc(NC2CS(=O)(=O)CC2O)c(OCC)cc1NC(=O)c1ccccc1 (stereo not drawn)	12.6µM*	13.3%	-3.3%	-6.3%	-24.4%
Cc1cc(C)n2cnnc2n1	x	15.1%	-7.0%	-4.8%	14.3%
CC(=O)C1=C(O)C(=O)N(CCN2CCOCC2)C1c1ccccc1 (stereo not drawn)	25.1µM*	-11.4%	-5.1%	-7.5%	0.0%
